From PubChem BioAssay (NCI)
About 83,000 compounds went through this panel and 20% of them were active in at least one assay; those are over-represented in the sample as a whole.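 In brief: 96-well plates, 48 h treatment, single concentration, percent growth endpoint.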 A number with no mark means an inactive call. Activity calls are given as the source filed them. How the source made its calls: active means growth percent below 10; inactive means the rest.

system: HL-60(TB) leukemia; experiment: NCI-60 one-dose screen, 48 h (100 = growth as untreated, 0 = no growth, -100 = all killed); details: 10 µM unless noted

SMILES | growth
Cc1cc(N2CCOCC2)nc(N(CCNc2ccnc3cc(Cl)ccc23)Cc2cccs2)n1 | -63.2% (active)
CCCn1cnc2c1c(=O)n(CCCCC(C)=O)c(=O)n2C | 91.4%
O=C(c1ccc(F)c(Cl)c1)N1c2ccccc2Sc2ccccc21 | 30.8%
COc1ccc(S(=O)(=O)c2ccc(C(N)=O)cc2)cc1NC(=O)c1[nH]c(C)c2c1CCCCC2=O | 4.2% (active)
COc1ccccc1N1C(=N)S/C(=C\c2ccc(OCc3ccccc3F)cc2)C1=O | 112%
COc1ccc(/C(C)=C(/c2ccc(OCCCN(C)C)cc2)c2ccc(OC(=O)c3ccccc3)cc2)cc1 | 62.8%
CC(C)(C)[Si](C)(C)OC1[C@@H](O[Si](C)(C)C(C)(C)C)[C@@H](CNC(=O)NC(=O)NC(=O)CCl)O[C@H]1n1cnc2c(NC(=O)Nc3ccccc3)ncnc21 (stereo not given in full) | 19.7%
O=C1Nc2ccc(Cl)cc2/C1=N/N=C(c1ccccc1)c1ccccc1 | 91.4%
O=C1C[C@H](Sc2nc(-c3ccc(F)cc3)cc(C(F)(F)F)n2)[C@H]2CO[C@@H]1O2 | 46.9%
CCC1=C[C@H]2CN(CCc3c([nH]c4ccccc34)[C@@](C(=O)OC)(c3cc4c(cc3OC)N(C)[C@H]3[C@@](O)(C(=O)OC)[C@H](OC(C)=O)[C@]5(CC)[C@@H]6C[C@@H]6CN6CC[C@]43[C@@H]65)C2)C1 | -33.4% (active)
COc1ccc(C2CC(c3cccc(Nc4ccncc4)c3)=NN2c2cc(Cl)cc(Cl)c2)cc1 (stereo not given) | 4.35% (active)
COc1cc(CNC(=O)CCCC/C=C/C(C)C)ccc1OCc1cn(-c2ccc([N+](=O)[O-])cc2)nn1 | 81%
Cc1ccc(CC#N)cc1C | 116%
CC(=O)OC(C)c1cccc(C#N)c1 (stereo not given) | 105%
OC1(c2ccccc2)c2ccccc2N(c2ccccc2)c2ccc(Cl)cc21 (stereo not given) | -22.2% (active)
COc1ccc(-c2nn(-c3cccc(NC(=O)c4cccc(C(F)(F)F)c4)c3)cc2-c2ccncc2)cc1Cl | 4.23% (active)
COc1cc(C2=Nc3c(N)nc(N)nc3NC(c3cccc(Nc4ccnc5cc(C(F)(F)F)ccc45)c3)C2)cc(OC)c1OC (stereo not given) | 63.2%
CC1(C)NCCC[C@]2(C)[C@H]3C=CC4=C5C[C@](C)(CO)CC[C@]5(C)CC[C@@]4(C)[C@]3(C)CC[C@@H]12 | -52.8% [100 µM] (active)
Cc1ccc(NC(=O)c2nc(S(C)=O)oc2-c2ccc(F)cc2)cc1Nc1nccc(-c2cccnc2)n1 (stereo not given) | 47.3%
CCCC1OC(c2ccc(C(C)C)cc2)OCC1CC (stereo not given) | 92.7%

SMILES | growth
CC(=O)NC(N)=S | 70.8%
COc1ccc(-c2nc3ccc(-c4nc5ccc(N6CCN(c7ccccc7)CC6)cc5[nH]4)cc3[nH]2)cc1OC | 16.1%
COc1cc(Nc2c3ccc(Cl)cc3nc3ccc(OC)cc23)c2ncccc2c1 | 49.5%
COC(=O)/C=C1\S/C(=N\NC(=O)c2cc3ccc2/C=C\c2ccc(cc2)/C=C\3)N(Cc2ccccc2)C1=O | -5.46% (active)
CCc1ccc(C2=NN(c3ccc(S(C)(=O)=O)cc3)C(=O)CC2)cc1 | 6.73% (active)
Cc1noc(C)c1-c1cc(O)cc(C(O)c2ccccc2)c1 (stereo not given) | 10%
CSc1nn2c(-c3ccc4ccccc4c3)ccnc2c1C#N | 14.1%
CCCCOCC(=O)NC(NP(=O)(N(C)C)N(C)C)C(Cl)(Cl)Cl (stereo not given) | 100%
O=C1NC(=Nc2ccc(Cl)cc2)S/C1=C\c1cn(-c2ccccc2)nc1-c1ccccc1 | 92%
CCCCCCCCCCCCOC(=N)N(C)C | 91.9%
CC1(C)CC(=O)c2c(nc3ccc(Cl)cc3c2-c2ccccc2)C1 | 82.3%
CN(C)c1ccc(-n2nc3ccccc3n2)cc1 | 90.5%
C/C=C1\SC(=S)NC1=O | 110%
CN1C(=O)C(C(=O)/C=C/c2ccccc2C(=O)O)C(=O)N(C)C1=O | 97.4%
COc1cc(C2CC(c3cccc(Nc4ccncc4)c3)=Nc3c(N)ncnc3N2)cc(OC)c1OC (stereo not given) | 83.7%
COC(CCP(=O)(c1ccccc1)c1ccccc1)(C(=O)c1ccccc1)c1ccccc1 (stereo not given) | 7.75% (active)
Nc1ccc(S(=O)(=O)Nc2cc(F)cc(F)c2)cc1 | 73%
N#C/C(=C\c1ccc(Cl)cc1)n1nnc2cc(F)c(F)cc21 | -19.4% (active)
COc1ccc2c(c1)c(/C(O)=C1\COC(=O)C1=O)cn2Cc1ccc(F)cc1 | 85.6%
CN1C(=C2C(=O)OC(C)(C)OC2=O)CCC1C(=O)NCc1ccc(Cl)cc1Cl (stereo not given) | 83.7%
